Source: PubChem BioAssay (Tox21)
Several values for one entry are separate records, joined by “and”; a condition that tells them apart may be missing. Identical values can stand only once. Records with an inconclusive call do not appear. A structure can be active in one record and inactive in another. Activity calls are given as the source filed them. Unless noted, calls come from the whole dose curve.

Test system: not listed separately
Experiment: qHTS assay to identify small molecule antagonists of the estrogen related receptor signaling pathway with the pleiotropic PPARgamma coactivator (PGC) from Tox21 10K library (AID 1224841; call rule not given here; note: actives are mostly falling curves and most rising ones were filed inactive; nearly all actives have a fitted effect of over 50% in size)
Settings: PGC/ERR reporter cell line, ONE-Glo luciferase, 18 h; series mostly up to 92.4 µM; activity, negative = inhibition: at the top concentration
In short: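 qHTS antagonist format: PGC/ERR cells, 2k/well, compound in DMSO by pin transfer after 6 h attachment, 18 h treatment at 37 C, One-Glo luminescence read at 30 min.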
% is set by controls: 0 for no effect and ±100 for the full control effect; potency is the fitted concentration of half-maximal effect.

| SMILES | Potency | activity, negative = inhibition |
| --- | --- | --- |
| CC(C)(C)c1ccc(CSc2cnn(C(C)(C)C)c(=O)c2Cl)cc1 | 0.0049 µM (active) |  |
| C=CC(=O)OCCCCOC(=O)C=C |  | -63.7% (inactive) |
| C=CCC1=C(C)C(OC(=O)C2C(C=C(C)C)C2(C)C)CC1=O (stereo not given) | 20.5 µM (active) |  |
| CC(C)C1CCC(Cc2ccc(Cl)cc2)C1(O)Cn1cncn1 (stereo not given) | 15.2 µM (active) |  |
| OC(Cc1ccccc1Cl)(Cn1cncn1)C1(Cl)CC1 (stereo not given) | 54.5 µM (active) |  |
| Nc1ccc(Cc2ccc(N)c(Cl)c2)cc1Cl | 13.2 µM (active) |  |
| C[C@]12CC[C@H](O)C[C@H]1CC[C@@H]1[C@@H]2C[C@@H](O)[C@]2(C)[C@@H](C3=CC(=O)OC3)CC[C@]12O | 3.86 µM (active) |  |
| Oc1c(Cl)c(Cl)cc(Cl)c1Cl | 53 µM (active) |  |
| O=[N+]([O-])c1c2ccccc2cc2ccccc12 |  | 77% (inactive) |
| CSCCCN=C=S |  | 6.27% (inactive) |
| O=C1c2ccccc2C(=O)C1C(=O)C(c1ccccc1)c1ccc(Cl)cc1 (stereo not given) | 6.11 µM (active) |  |
| CCc1nn(C)c(C(=O)NCc2ccc(C(C)(C)C)cc2)c1Cl | 0.0611 µM (active) |  |
| N#Cc1c(-c2ccc(Cl)cc2)[nH]c(C(F)(F)F)c1Br | 0.486 µM (active) |  |
| O=C(O)C1C2CCC(O2)C1C(=O)O (stereo not given) | inactive |  |
| CC(C)CC(C)(c1ccc(O)cc1)c1ccc(O)cc1 | 54.6 µM (active) |  |
| Oc1cc(Cl)c(Cl)c(Cl)c1 | 36.6 µM (active) |  |
| CC(C)CC(C)Nc1ccc(Nc2ccccc2)cc1 (stereo not given) | 60.1 µM (active) |  |
| CC1(c2ccc(Oc3ccccc3)cc2)OC(=O)N(Nc2ccccc2)C1=O (stereo not given) | 4.89 µM (active) |  |

Test system: not listed separately
Experiment: qHTS assay to identify small molecule agonists of the estrogen related receptor signaling pathway with the pleiotropic PPARgamma coactivator (PGC) from Tox21 10K library (AID 1224842; active = well fitted activation curve with a large enough effect in the repeat runs; note: nearly all actives have a fitted effect of over 15% in size)
Settings: PGC/ERR reporter cell line, luciferase ONE-Glo, 18 h; series mostly up to 92.4 µM; activation: at the top concentration
In short: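 PGC/ERR reporter cell line, 2,000 cells per well, incubated 6 h at 37 C before 23 nL compound in DMSO was added. After 18 h at 37 C, One-Glo luminescence read following 30 min at room temperature.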

| SMILES | activation | Potency |
| --- | --- | --- |
| CC(C)(C)c1ccc(CSc2cnn(C(C)(C)C)c(=O)c2Cl)cc1 | -20.8% (inactive) |  |
| C=CC(=O)OCCCCOC(=O)C=C |  | 21.7 µM (active) |
| C=CCC1=C(C)C(OC(=O)C2C(C=C(C)C)C2(C)C)CC1=O (stereo not given) | -17.6% (inactive) |  |
| CC(C)C1CCC(Cc2ccc(Cl)cc2)C1(O)Cn1cncn1 (stereo not given) | -20.4% (inactive) |  |
| OC(Cc1ccccc1Cl)(Cn1cncn1)C1(Cl)CC1 (stereo not given) | -11.3% (inactive) |  |
| Nc1ccc(Cc2ccc(N)c(Cl)c2)cc1Cl | 0.273% (inactive) |  |
| C[C@]12CC[C@H](O)C[C@H]1CC[C@@H]1[C@@H]2C[C@@H](O)[C@]2(C)[C@@H](C3=CC(=O)OC3)CC[C@]12O | -31.5% (inactive) |  |
| Oc1ccc(C2(c3ccc(O)cc3)c3ccccc3-c3ccccc32)cc1 | -35% (inactive) |  |
| Oc1c(Cl)c(Cl)cc(Cl)c1Cl | -23.8% (inactive) |  |
| Cc1cc(C(C)(C)c2cc(C)c(O)c(C)c2)cc(C)c1O | -13.1% (inactive) |  |
| CSCCCN=C=S | 2.11% (inactive) |  |
| O=C1c2ccccc2C(=O)C1C(=O)C(c1ccccc1)c1ccc(Cl)cc1 (stereo not given) | -24.5% (inactive) |  |
| CCc1nn(C)c(C(=O)NCc2ccc(C(C)(C)C)cc2)c1Cl | -21.9% (inactive) |  |
| N#CCCC(Br)(C#N)CBr (stereo not given) | -30.9% (inactive) |  |
| N#Cc1c(-c2ccc(Cl)cc2)[nH]c(C(F)(F)F)c1Br | -18.3% (inactive) |  |
| O=C(O)C1C2CCC(O2)C1C(=O)O (stereo not given) |  | 55.1 µM (active) and 19.9 µM (active) |
| CC(C)CC(C)(c1ccc(O)cc1)c1ccc(O)cc1 |  | inactive |
| Oc1cc(Cl)c(Cl)c(Cl)c1 | -21.5% (inactive) |  |
| CC(C)N1C(=O)N(c2ccccc2)CSC1=NC(C)(C)C | -17.3% (inactive) |  |
| CC(C)CC(C)Nc1ccc(Nc2ccccc2)cc1 (stereo not given) | -29.4% (inactive) |  |
| Cn1cc(C2=C(c3cn(C4CCN(Cc5ccccn5)CC4)c4ccccc34)C(=O)NC2=O)c2ccccc21 | -11.2% [at 42.5 µM] (inactive) |  |
| CC1(c2ccc(Oc3ccccc3)cc2)OC(=O)N(Nc2ccccc2)C1=O (stereo not given) | -24.7% (inactive) |  |

Biological target: Thyrotropin receptor (Homo sapiens) (UniProt P16473)
Experiment: qHTS assay to identify small molecule agonists of the thyroid stimulating hormone receptor (TSHR) signaling pathway (AID 1224843); note: nearly all actives have a fitted effect of over 45% in size
Settings: TSHR-HEK293 cells, cAMP HTRF, agonist mode, 30 min; series mostly up to 92.4 µM; activation: at the top concentration
In short: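 Steps: seed 800 TSHR-HEK293 cells per well; add test compound and hold 30 min at ambient temperature; dispense cAMP-d2 then anti-cAMP cryptate; incubate 1 h at ambient; measure fluorescence intensity.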

Thyrotropin receptor (Homo sapiens), sequence (P16473 whole entry, looked up): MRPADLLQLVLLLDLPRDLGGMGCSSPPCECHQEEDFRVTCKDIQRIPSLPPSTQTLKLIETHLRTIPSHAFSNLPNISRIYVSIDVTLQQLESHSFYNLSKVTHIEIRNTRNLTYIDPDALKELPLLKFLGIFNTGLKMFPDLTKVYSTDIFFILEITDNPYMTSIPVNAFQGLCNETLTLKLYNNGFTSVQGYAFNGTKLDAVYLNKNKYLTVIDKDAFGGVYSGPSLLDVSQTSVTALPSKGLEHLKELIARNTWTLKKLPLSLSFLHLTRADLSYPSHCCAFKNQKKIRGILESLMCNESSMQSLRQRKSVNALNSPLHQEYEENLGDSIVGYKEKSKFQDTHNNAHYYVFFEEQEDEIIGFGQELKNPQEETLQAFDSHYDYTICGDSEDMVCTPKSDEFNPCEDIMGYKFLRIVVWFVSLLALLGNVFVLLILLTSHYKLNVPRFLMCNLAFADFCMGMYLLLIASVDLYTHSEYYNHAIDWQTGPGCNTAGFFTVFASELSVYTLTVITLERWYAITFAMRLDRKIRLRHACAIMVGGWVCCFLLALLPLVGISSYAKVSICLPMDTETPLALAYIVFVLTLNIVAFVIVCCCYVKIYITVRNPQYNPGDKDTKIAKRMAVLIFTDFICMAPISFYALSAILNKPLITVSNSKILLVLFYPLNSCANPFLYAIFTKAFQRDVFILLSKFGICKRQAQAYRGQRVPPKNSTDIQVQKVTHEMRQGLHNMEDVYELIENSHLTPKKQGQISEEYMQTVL

| SMILES | activation | Potency |
| --- | --- | --- |
| O=c1[nH]c2ccccc2n1CCCN1CCC(n2c(=O)[nH]c3cc(Cl)ccc32)CC1 | -1.04% [at 42.5 µM] (inactive) |  |
| CC(C)C1CCC(Cc2ccc(Cl)cc2)C1(O)Cn1cncn1 (stereo not given) |  | 48.1 µM (active) |
| CCCOCC(=Nc1ccc(Cl)cc1C(F)(F)F)n1ccnc1 |  | 54.4 µM (active) |
| OC(Cc1ccccc1Cl)(Cn1cncn1)C1(Cl)CC1 (stereo not given) | -1.74% (inactive) |  |
| Nc1ccc(Cc2ccc(N)c(Cl)c2)cc1Cl | -20.6% (inactive) |  |
| C[C@]12CC[C@H](O)C[C@H]1CC[C@@H]1[C@@H]2C[C@@H](O)[C@]2(C)[C@@H](C3=CC(=O)OC3)CC[C@]12O | -7.74% (inactive) |  |
| Oc1ccc(C2(c3ccc(O)cc3)c3ccccc3-c3ccccc32)cc1 |  | 54.5 µM (active) |
| Oc1c(Cl)c(Cl)cc(Cl)c1Cl | -19.1% (inactive) |  |
| O=[N+]([O-])c1c2ccccc2cc2ccccc12 | -16.2% (inactive) |  |
| Cc1cc(C(C)(C)c2cc(C)c(O)c(C)c2)cc(C)c1O |  | 33.2 µM (active) |
| CN(C)c1ccc(N=Nc2ccccc2)cc1 | -26.7% (inactive) |  |
| O=C(O)c1cc[c]([Hg][Cl])cc1 |  | 15.4 µM (active) |
| CSCCCN=C=S | -0.454% (inactive) |  |
| O=C1c2ccccc2C(=O)C1C(=O)C(c1ccccc1)c1ccc(Cl)cc1 (stereo not given) | 3.08% (inactive) |  |
| N#CCCC(Br)(C#N)CBr (stereo not given) |  | 4.86 µM (active) |
| N#Cc1c(-c2ccc(Cl)cc2)[nH]c(C(F)(F)F)c1Br | 4.39% (inactive) |  |
| O=C(O)C1C2CCC(O2)C1C(=O)O (stereo not given) |  | inactive |
| CC(C)CC(C)(c1ccc(O)cc1)c1ccc(O)cc1 |  | 48.7 µM (active) and inactive |
| Oc1cc(Cl)c(Cl)c(Cl)c1 | 4.26% (inactive) |  |
| Clc1ccc(CSC(Cn2ccnc2)c2ccc(Cl)cc2Cl)cc1 (stereo not given) | 2.87% [at 42.5 µM] (inactive) |  |
| CC(C)N1C(=O)N(c2ccccc2)CSC1=NC(C)(C)C | -1.47% (inactive) |  |
| CC(=O)OC1(c2ccccc2)CCN(CCc2ccccc2)CC1 | -14.4% (inactive) |  |
| Cn1cc(C2=C(c3cn(C4CCN(Cc5ccccn5)CC4)c4ccccc34)C(=O)NC2=O)c2ccccc21 | -0.303% [at 42.5 µM] (inactive) |  |
| Nc1ccc([N+](=O)[O-])cc1Cl | -27.1% (inactive) |  |
| CN(C)[C@@H]1C(=O)C(C(N)=O)=C(O)[C@@]2(O)C(=O)C3=C(O)c4c(O)ccc(Cl)c4[C@@](C)(O)[C@H]3C[C@@H]12 | -9.64% (inactive) |  |
